# Laboratory results from PMC4336329 (PLoS ONE, 2015).
# About 14,000 (4.5%) of roughly 310,000 compounds showed an effect of 50% or more. Effects have a minus sign here. The sample holds strong results, similar compounds and a random draw of the others, so the mix is not that of the screen.
# Target: human ether-à-go-go-related gene (hERG) potassium channel (human, UniProt Q12809)
# Test: primary screen, population patch clamp on CHO cells stably expressing hERG; higher = less effect of the substance
# 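Note: peak tail current of the secondary pulse compared with the same well before compound.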
# Sequence of human ether-à-go-go-related gene (hERG) potassium channel (Q12809 whole entry, looked up): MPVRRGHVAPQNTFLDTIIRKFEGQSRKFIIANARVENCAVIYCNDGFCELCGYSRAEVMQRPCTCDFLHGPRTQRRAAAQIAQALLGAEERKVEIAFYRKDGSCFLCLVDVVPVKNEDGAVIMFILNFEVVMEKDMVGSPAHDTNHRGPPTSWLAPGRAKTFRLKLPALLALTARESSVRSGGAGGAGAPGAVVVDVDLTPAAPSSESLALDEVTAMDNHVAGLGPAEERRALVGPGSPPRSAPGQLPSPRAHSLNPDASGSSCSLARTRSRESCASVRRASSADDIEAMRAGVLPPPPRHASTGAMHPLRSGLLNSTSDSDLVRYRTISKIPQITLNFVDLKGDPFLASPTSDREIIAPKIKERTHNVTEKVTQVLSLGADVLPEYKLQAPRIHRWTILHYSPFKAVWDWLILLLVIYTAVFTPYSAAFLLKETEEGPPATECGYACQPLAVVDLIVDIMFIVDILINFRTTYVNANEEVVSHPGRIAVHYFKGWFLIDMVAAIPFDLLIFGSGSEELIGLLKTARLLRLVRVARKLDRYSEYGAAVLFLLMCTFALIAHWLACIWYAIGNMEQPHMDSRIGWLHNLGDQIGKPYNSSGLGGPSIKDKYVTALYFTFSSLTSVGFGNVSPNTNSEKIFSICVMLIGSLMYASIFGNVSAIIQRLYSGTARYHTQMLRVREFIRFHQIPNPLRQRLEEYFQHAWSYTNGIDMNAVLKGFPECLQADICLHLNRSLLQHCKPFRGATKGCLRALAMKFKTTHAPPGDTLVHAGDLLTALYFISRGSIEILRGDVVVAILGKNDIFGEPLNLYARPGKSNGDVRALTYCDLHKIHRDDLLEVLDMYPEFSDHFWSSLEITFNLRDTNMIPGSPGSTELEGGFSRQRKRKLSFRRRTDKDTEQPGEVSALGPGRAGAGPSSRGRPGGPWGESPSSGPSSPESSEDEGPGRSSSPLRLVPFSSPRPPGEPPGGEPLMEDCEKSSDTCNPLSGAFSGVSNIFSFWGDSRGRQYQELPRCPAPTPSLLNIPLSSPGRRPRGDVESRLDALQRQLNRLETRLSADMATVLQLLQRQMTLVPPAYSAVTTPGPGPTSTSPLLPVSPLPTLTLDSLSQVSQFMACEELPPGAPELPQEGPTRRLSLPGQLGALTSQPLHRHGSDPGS
row,SMILES,"hERG current change (%, negative = inhibition) at 10uM"
1,CCOc1ccc2[nH]c3c(NCCO)ncnc3c2c1,23.1%
2,O=C(Nc1ccc2oc(=O)ccc2c1)c1ccc(-c2ccc(Cl)cc2)o1,3.37%
3,COc1cccc(C(=O)Nc2ccc3nc4n(c(=O)c3c2)CCCC4)c1,-62.9%
4,CCC(=O)NNc1ncnc2ccccc12,9.38%
5,O=S(=O)(Cc1ccccc1)N1CCCC(c2nc(-c3ccc(F)cc3)no2)C1 (stereo not drawn),-3.59%
6,CCCCNc1nc(N)nc(-c2cc(Cl)ccc2O)n1,20.9%
7,COc1ccc(N2CCN(S(=O)(=O)c3ccc4c(c3)CCCC4)CC2)c([N+](=O)[O-])c1,6.51%
8,Cc1cccc(Cn2c(N3CCCCC3C)nc3c2c(=O)[nH]c(=O)n3C)c1 (stereo not drawn),-57%
9,O=c1[nH]cnc2c1cnn2Cc1ccccc1Cl,11.7%
10,CCOc1ccc(Nc2c3c(nc4ncnn24)CC(C)CC3)cc1 (stereo not drawn),-53.9%
11,CC1(C)CC(OC(=O)c2ccccc2)CC(C)(C)N1,9.14%
12,Cc1csc(NC(=O)CSc2nnc(-c3ccoc3C)n2Cc2ccco2)n1,-82%
13,O=C(NCCN1CCOCC1)c1cc(Sc2cccc(Cl)c2)nc2ccccc12,-77.2%
14,COc1ccc(Nc2ncnc3c2cnn3Cc2ccccc2)cc1,-18.1%
15,C=CCn1c(N)c(C(=O)NCc2cccnc2)sc1=S,-35.1%
16,CCOC(=O)c1oc2ccccc2c1NC(=O)COc1cccc(OC)c1,10.4%
17,O=C(c1ccc(S(=O)(=O)N2CCCC2)cc1)N1CCN(Cc2ccc3c(c2)OCO3)CC1,-28%
18,O=C1NC(=O)N(CCc2ccc(F)cc2)C(=O)/C1=C/c1cccs1,16.1%
19,COc1cccc(CCNC(=O)C2CCCN(c3ncnc4c3nc3n4CCCCC3)C2)c1OC (stereo not drawn),-74.7%
20,Cc1occc1C(=O)N(C)CC1CCCN(CCc2ccccc2F)C1 (stereo not drawn),-51.1%
21,O=[N+]([O-])c1ccc(S(=O)(=O)N(CC(O)CN2CCCCC2)c2ccccc2)cc1 (stereo not drawn),-80.9%
22,Cc1nc(CCNC(=O)c2cc(COc3ccc(F)cc3Cl)on2)sc1C,-22.4%

row,SMILES,"hERG current change (%, negative = inhibition) at 10uM"
1,OCCC1CN(Cc2nc(-c3ccccc3)cs2)CCN1CCc1ccccc1 (stereo not drawn),-77.8%
2,NC(=O)C1(N2CCCCC2)CCN(Cc2ccccc2)CC1,2.53%
3,COc1ccc(-c2nn(C)c(=O)c3ccccc23)cc1NC(=O)Cn1nc(-c2ccccc2)c2ccccc2c1=O,5.06%
4,O=C1CC(N(C(=O)c2ccco2)c2cccc(Cl)c2)C(=O)N1c1cccc(Cl)c1 (stereo not drawn),-19.7%
5,Cc1nn2c(=O)cc(CSc3ccccc3NC(=O)c3ccccc3F)nc2s1,-3.29%
6,O=C(CN1CCN(c2ccccn2)CC1)Nc1ccc2ccccc2c1,-43.9%
7,Cc1ccc(S(=O)(=O)Nc2ccc3c(c2)nc(CCN2CCCCC2)n3C)cc1,-63.6%
8,NC(=O)CC(NC(=O)c1ccccc1)c1ccc(NC2CCCC2)c([N+](=O)[O-])c1 (stereo not drawn),5.39%
9,C#Cc1ccc([C@H]2C=C(C(=O)N3CCN(Cc4ccc5c(c4)OCO5)CC3)O[C@@H](OCc3ccc(CO)cc3)C2)cc1,-7.23%
10,O=S(=O)(Cc1ccccc1Cl)N1CCCCC1,1.5%
11,Cc1ccc(NC(=O)CS(=O)CC(=O)NC2CCN(Cc3ccccc3)CC2)c(C)c1 (stereo not drawn),-3.54%
12,COc1ccc(C(=O)N(C)c2ccccc2C(=O)NCCc2ccccc2)cc1,-20.2%
13,COCCN1CCN(Cc2nc(C3(c4ccc(C)cc4)CCCC3)no2)CC1,-9.3%
14,CCOC(=O)Cn1c(CN2CCOCC2)nc2c1c(=O)[nH]c(=O)n2C,7.2%
15,O=C(CN(c1cccc([N+](=O)[O-])c1)S(=O)(=O)c1ccccc1)N1CCCCC1,-24.8%
16,Cc1cc(S(=O)(=O)N2CCc3ccccc3C2)ccc1F,7.2%
17,CCCn1cnc2cc(NCc3cccs3)ccc21,-10.9%
18,C=CCOCCN(C)C1=NS(=O)(=O)c2cc([N+](=O)[O-])ccc21,-19.8%
19,Cc1nn(CCO)c2nc(-c3cccs3)cc(C(F)(F)F)c12,2.32%
20,COc1ccc2oc(=O)c(-c3csc(Nc4cccc(O)c4)n3)cc2c1,25.8%
21,COc1ccc(OCC(=O)Nc2ccc3c(c2)nc(CCN2CCN(C)CC2)n3C)cc1,-8.47%
22,CCOc1ccc(/C=C2/C(=O)NC(=O)N(CCc3ccc(F)cc3)C2=O)cc1,8.76%

row,SMILES,"hERG current change (%, negative = inhibition) at 10uM"
1,CCn1cc(C(=O)OCC(=O)N2C(C)CCCC2C)c(=O)c2ccc(C)nc21 (stereo not drawn),11%
2,Cc1cc(N2CCN(C(=O)c3ccco3)CC2)nc(-c2ccccc2)n1,-65.4%
3,CCC(c1nnnn1CCc1ccccc1)N1CCN(C(=O)c2ccco2)CC1.Cl (stereo not drawn),-28%
4,O=C(CN1CCN(C(c2ccccc2)c2ccccc2)CC1)N1CCOCC1.O=C(O)C(=O)O,-22.3%
5,Cc1ccccc1N1CC(C(=O)O)CC1=O (stereo not drawn),14.1%
6,Clc1ccc(CNCc2cccs2)cc1Cl,7.52%
7,CCN(CC)C(=O)Oc1nnc(SC(C)C)n1-c1ccc(Cl)cc1,-4.75%
8,COc1ccc(N2C(=O)C3CCCN3C2c2cccc(C)c2)cc1Cl (stereo not drawn),-31.3%
9,CCNc1cc2n(c(=O)n1)CCc1cc(OC)c(OC)cc1-2,-19.5%
10,Cc1c(C(=O)OC(C)CCN(C)C)oc2ccccc12.Cl (stereo not drawn),-42.8%
11,CCOC(=O)C1CCN(C(=O)Cn2cnc3sc(C)c(S(=O)(=O)N4CCC(C)CC4)c3c2=O)CC1,-67.9%
12,COC(=O)C1CCN(Cc2cc(=O)oc3cc(OC)ccc23)CC1,-17.8%
13,CN(CC(=O)Nc1ccc(F)c(F)c1F)C(=O)C1CSC2(C)CCC(=O)N12 (stereo not drawn),-5.92%
14,O=C(C(Cl)Cl)N1CCN(Cc2ccccc2)CC1,-4.72%
15,C=CCN1C[C@@H](C)N(C(c2ccc(C(=O)N(CC)CC)cc2)c2cccc(OC)c2)C[C@@H]1C (stereo partly drawn),-65.3%
16,C=CCNC(=O)CN1N=C(c2ccc(C)cc2)CCC1=O,-44.3%
17,COCCN(C(=O)CSc1nnc(Nc2ccc(C)cc2)s1)c1c(N)n(CC(C)C)c(=O)[nH]c1=O,-7.66%
18,CCCOc1ccccc1N/C(=N/c1nc(C)cc(C)n1)NC(=O)COc1ccc(OC)cc1,-10%
19,COc1ccc(C(=O)C2CCCN(Cc3c(O)cccc3OC)C2)cc1OC (stereo not drawn),-63.1%
20,C(=N\Nc1nc(-c2ccccc2)cs1)/c1cccs1,18.5%
21,CCOC(=O)c1ccccc1NC(=S)N1CCC(N2CCCCC2)CC1,-33.8%
22,O=C(O)/C=C\C(=O)O.OCCN1CCN(CC/C=C2/c3ccccc3CSc3ccccc32)CC1,-12.2%

row,SMILES,"hERG current change (%, negative = inhibition) at 10uM"
1,O=S(=O)(/N=C(/c1ccccc1)N1CCOCC1)c1ccc(F)cc1,23.7%
2,CCOC(=O)c1[nH]c2ccc(OC)cc2c1NC(=O)c1ccccc1C(=O)O,14.2%
3,CCCNC(=O)N1[C@H]2CC[C@@H]1C(C(=O)OC)=C(c1ccc(F)cc1OCc1ccccc1)C2,-23.3%
4,Clc1ccc(C(c2nnnn2CCc2ccccc2)N2CCSCC2)cc1 (stereo not drawn),0.814%
5,CCN(CC)C(=O)C1CCN(Cc2ccc(Br)cc2)CC1.O=C(O)C(=O)O,-51.4%
6,COc1ccccc1C1CCN(Cc2ccccc2Cl)CC1,-3.3%
7,COCc1ccc(C(=O)N2CCCC(N(C)Cc3ccccc3)C2)s1 (stereo not drawn),-8.86%
8,Cn1c(=O)cc(OCCCC(=O)N2CCN(c3ccccc3)CC2)c2ccccc21,-47.3%
9,CSc1nc2n(n1)C(c1cccc(F)c1)C(C(=O)Nc1ccc(C)cc1C)=C(C)N2 (stereo not drawn),-0.769%
10,Brc1ccc(CN2CCSCC2)cc1,-65.1%
11,Cl.N=c1sccn1CC(=O)Nc1cc(Cl)ccc1Oc1ccccc1,-75.2%
12,CCOC(=O)c1cnc2c(C)c(Cl)ccc2c1N1CCN(CC)CC1.Cl,-29.5%
13,O=C(c1ccco1)N1CCN(c2ncnc3c2oc2ccccc23)CC1,-55.4%
14,C=CCn1cc(C(=O)NCC2CCCO2)c(=O)c2cc(S(=O)(=O)N3CCCCCC3)ccc21 (stereo not drawn),-48.1%
15,COc1cc(C(=O)OCc2ccc([N+](=O)[O-])cc2)cc(OC)c1OC,2.74%
16,NC(=O)CSc1nccn1Cc1ccc(Cl)cc1,19.1%
17,COc1ccc(C(C(=O)NC2CCCC2)N(C(=O)c2snc(C(N)=O)c2N)C2CCCC2)cc1OC (stereo not drawn),5.77%
18,COc1ccc(-c2csc3ncnc(N4CCN(CCO)CC4)c23)cc1,-1.12%
19,O=C(CCCCCNC(=O)c1ccccc1)N/N=C/c1ccccc1,-9.98%
20,O=C(O)COn1c(-c2ccccc2)nc2ccc([N+](=O)[O-])cc21,11.3%
21,O=C(NCCN1CCOCC1)c1cc(Sc2ccccc2Cl)nc2ccccc12,-27.1%
